# “And” between values parts separate entries of the source, which are not always exact repeats. Equal entries are not always repeated. About 83,000 compounds went through this panel and 20% of them were active in at least one assay; those are over-represented in the sample as a whole.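 A percent growth of 40 corresponds to 60% growth inhibition; 0 means no net growth; -100 means all cells died. Active threshold: below 10.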 The source made the active and inactive calls.
# Test system: TK-10 renal
# Experiment: NCI-60 one-dose screen, 48 h (100 = growth as untreated, 0 = no growth, -100 = all killed)
# Settings: 10 µM unless noted
row,SMILES,growth
1,Cc1ccc(/C=N/Nc2cc(C)c3cccc(C)c3n2)s1,-67.1% [100 µM] (active) and -100% [100 µM] (active)
2,C=C1C(=O)C2=CC1CCC(=O)C1(C)CCC(OC(C)=O)C(C)(C)C1CC2O (stereo not given),-96% [100 µM] (active) and -89.5% [100 µM] (active)
3,CC1=C(C2=C(C)C(=O)C(=O)c3cc(C)ccc32)c2ccc(C)cc2C(=O)C1=O,-100% [100 µM] (active)
4,CCOC(=O)C1C(C(C)C)C2(C#N)C(=N)OC1(C)C2(C#N)C#N (stereo not given),5.66% [100 µM] (active) and -73.8% [100 µM] (active)
5,C=C(C)C1CC2(C)C(C)CC(O)CC2C(OC(=O)C=C(C)C)C1O (stereo not given),17.2% [100 µM] (inactive) and 48.8% [100 µM] (inactive)
6,COc1ccc(OC)c(Cc2cnc3nc(N)nc(N)c3c2C)c1,27.5% [100 µM] (inactive) and -100% [100 µM] (active)
7,COc1c(/C=C/C=O)cc2c(c1OC)OCO2,-2.29% [100 µM] (active) and -52.3% [100 µM] (active)
8,C=C1C(=O)OC2CC3(C)CCCC(C)C3=CC12 (stereo not given),-100% [100 µM] (active) and -97% [100 µM] (active)
9,CN1CCc2cc3c(c4c2C1C(O)c1ccccc1-4)OCO3 (stereo not given),9.4% [100 µM] (active) and -86.5% [100 µM] (active)
10,CCOc1cc2c(cc1O)/C(=N\OC)C[C@@H]1[C@@H]2CC[C@]2(C)[C@@H](O)CC[C@@H]12,-12.5% [100 µM] (active) and -99.5% [100 µM] (active)
